# Test results: PubChem BioAssay AID1569 (National Center for Advancing Translational Sciences (NCATS), 2009)
# Records with an inconclusive call do not appear. The source made the active and inactive calls. Calls follow the shape of the dose curve; as a rule, active = well fitted inhibition curve with a large enough effect; inconclusive = small, poorly fitted or top-dose-only effect, or effect the other way, or another doubt; inactive = no such curve, though single readings can be large or run the other way.
# Experiment: Confirmation Concentration-Response Assay for lipid storage modulators; also: nearly all actives have a fitted effect of over 80% in size;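 as to activity change, negative = inhibition: -100% = full block of lipid deposition by 20 µM Triacsin C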
# Conditions: Drosophila S3 cells, lipid droplet BODIPY/CellTracker ratio, 18-24 h; series mostly up to 46.1 µM; activity change, negative = inhibition: at the top concentration
# How it was run: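 Cells at 5,000/well received compound as a titration plus oleic acid (added as 400 uM solution) and were incubated 18–24 h at 24 °C. BODIPY 493/503 lipid signal and CellTracker Red cell count were read by 488-nm laser-scanning cytometry. Activity was normalised to 20 uM Triacsin C.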
# Potency is read from the fitted curve at half-maximal effect.
Structure (SMILES),"activity change, negative = inhibition",Potency
COc1ccc(CCNC(=O)Cn2cccc2C(=O)c2ccccc2C)cc1OC,-1.33% (inactive),
C[C@@H]1NS(=O)(=O)[C@H]2C[C@@H]3C=C[C@]2(O3)[C@H]1OC(=O)c1ccccc1Br,12.1% (inactive),
COc1ccc(CCn2ccc(O)c(Cc3ccc(Cl)cc3)c2=O)cc1OC,,0.315 µM (active)
CCC(C)N1C(=O)c2ccccc2C1C(=O)NC1CCCCCC1 (stereo unspecified),,1.99 µM (active)
CCc1ccc(NC(=O)COc2ccc(/C=C(/C#N)c3nc4ccccc4[nH]3)cc2OC)cc1,,7.05 µM (active)
O=C(CC(O)(C(F)(F)F)C(F)(F)F)Nc1ccc(Cl)c(Cl)c1,,9.96 µM (active)
COCc1ccc(C(=O)NC2CCCc3c2cnn3-c2cc(C)cc(C)c2)s1 (stereo unspecified),,0.0244 µM (active)
COc1ccc(CCNC(=O)Cn2nnc(-c3ccc(N4CCOCC4)cc3)n2)cc1OC,,0.0445 µM (active)
Cc1ccc(C)c(S(=O)(=O)N2CCN(CC(=O)Nc3sccc3C#N)CC2)c1,,9.96 µM (active)
CCOc1ccc(CCNC(=O)COC(=O)c2cccc(N(C)C)c2)cc1OCC,,0.396 µM (active)
CCN(CC)C(=O)c1sc2nc(-c3cccs3)cc(-c3cccs3)c2c1N,,7.91 µM (active)
CCOC(=O)c1c(C)[nH]c(C(=O)OCC(=O)NCCc2ccc(OCC)c(OCC)c2)c1C,,0.888 µM (active)
CC(Oc1ccc2oc3ccccc3c2c1)C(=O)NC12CC3CC(CC(C3)C1)C2 (stereo unspecified),,0.705 µM (active)
COc1ccc(CCNC(=O)CCCOc2cccc(C)c2C)cc1OC,-9.33% (inactive),
Cc1ccc(C)c(OCc2cc(C(=O)N3CC[C@@H]4CCCC[C@H]4C3)no2)c1,,14.1 µM (active)
S=C(Nc1cc(Cl)ccc1Oc1ccccc1)N1CCN(c2ccccn2)CC1,,2.5 µM (active)
COc1ccc(CCNC(=O)Cn2cnc3c(cnn3-c3ccccc3Cl)c2=O)cc1OC,-8% (inactive),
C1=C(CCNc2ncnc3c2[nH]c2ccccc23)CCCC1,,0.996 µM (active)

Structure (SMILES),"activity change, negative = inhibition",Potency
COc1ccc(CCNC(=O)COc2ccc(-c3ccccc3)cc2)cc1OC,10.7% (inactive),
COc1ccc(CCNC(=O)CSc2nnc(-c3ccccc3)c3ccccc23)cc1OC,,4.45 µM (active)
CCOc1ccc(CCNC(=O)COC(=O)CSc2ccccc2C)cc1OCC,22.7% (inactive),
COc1cc(/C=N/NC(=O)c2ccc(CN3C(=O)c4cccc5cccc3c45)cc2)cc(OC)c1O,,4.99 µM (active)
COCCN(C(=O)c1ccccc1F)c1nnc(-c2ccc(OC)cc2)s1,,25 µM (active)
CC(C)(C)c1cc[n+](C2=C([O-])c3ccccc3C(=O)/C2=N\S(=O)(=O)c2cccs2)cc1,,28.1 µM (active)
COc1ccc(N=NC2C(=O)N(c3ccccc3)N=C2C)cc1 (stereo unspecified),,14.1 µM (active)
COc1cc2c(cc1NC(=S)NC(=O)c1c(OC)cccc1OC)oc1ccccc12,,2.17 µM (active)
CC1CCCN(C2=C(NS(=O)(=O)c3ccc(Br)cc3)C(=O)c3ccccc3C2=O)C1 (stereo unspecified),,2.5 µM (active)
CCCCCCCCn1c(=O)c(C(=O)OC)c(N)c2ccccc21,,7.91 µM (active)
O=C(CCc1ccccn1)NC1CCCc2c1cnn2-c1ccc(F)cc1F (stereo unspecified),-20.8% (inactive),
COCCCN1C(=O)c2ccc(C(=O)OCC(=O)NCc3ccccc3OC)cc2C1=O,24.1% (inactive),
O=C(NC1CCCc2c1cnn2-c1ccc(F)cc1F)c1ccccn1 (stereo unspecified),,0.0112 µM (active)
CCCCCCCCCCCCCCCC[n+]1cccc2ccccc21,,1.22 µM (active)
Cc1cc(Nc2ccccc2)nc(NCc2ccccc2)n1,,11.2 µM (active)
COc1ccc(OC)c(CCNC(=O)Cn2sc3nc(C)cc(C)c3c2=O)c1,,4.99 µM (active)
COc1c(C)cc(C(=O)C2CCCN(C(=O)c3ccc4[nH]ccc4c3)C2)cc1C (stereo unspecified),,17.3 µM (active)
COc1ccc(CCNC(=O)CC2SC(N)=NC2=O)cc1OC (stereo unspecified),3.33% (inactive),
